D1 antagonist = Antagonist of Human D 1 Dopamine Receptor: qHTS | D(1A) dopamine receptor (Homo sapiens), P21728 | HEK293 TREx D1 cells, calcium flux, dopamine EC80; stronger effect = lower value | activity change, negative = inhibition, % at 10 µM | 360,000 compounds, 3.2% hits | AID 504652, 2011; in the data active = activity change below about -30%
Target sequence (P21728 whole entry, looked up): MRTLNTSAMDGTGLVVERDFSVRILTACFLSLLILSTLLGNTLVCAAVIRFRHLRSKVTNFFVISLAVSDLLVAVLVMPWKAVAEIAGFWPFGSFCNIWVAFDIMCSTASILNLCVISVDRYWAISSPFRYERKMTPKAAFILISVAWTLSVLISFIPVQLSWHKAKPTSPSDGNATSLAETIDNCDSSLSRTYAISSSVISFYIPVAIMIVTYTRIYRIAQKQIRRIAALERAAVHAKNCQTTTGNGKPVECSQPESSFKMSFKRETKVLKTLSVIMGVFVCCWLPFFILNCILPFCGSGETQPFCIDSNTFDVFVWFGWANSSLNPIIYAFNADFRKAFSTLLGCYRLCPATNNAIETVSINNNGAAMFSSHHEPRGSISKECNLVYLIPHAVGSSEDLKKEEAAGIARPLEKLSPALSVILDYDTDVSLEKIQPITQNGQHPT
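Calcium flux readout: force-coupled, inducible Hek293 Trex D1 line, cells induced overnight at 30 C with tetracycline, dye-loaded 30–90 min at RT. Antagonism scored against EC80 dopamine challenge given 180 s after compound.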
D1 PAM = Potentiators of Human D1 Dopamine Receptor: qHTS; HEK293 TREx D1 cells, calcium flux, dopamine EC20 potentiation; potentiation, % at 10 µM; 360,000 compounds, 0.036% hits; in the data active = potentiation above about 30%
D1 ag = Allosteric Agonists of the Human D1 Dopamine Receptor: qHTS; D(1A) dopamine receptor (Homo sapiens), P21728; HEK293 T-REx D1 cells, calcium flux, agonist mode; activation, % at 2 µM; 360,000 compounds, 1% hits
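Agonism was scored from calcium flux recorded over 180 s (1 read/s) after pintool compound addition, following a 10-cycle baseline. Cells were inducible force-coupled HEK293 TREx D1, plated overnight at 30 C and loaded with no-wash calcium dye.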
TRHR ag = qHTS for Small Molecule Agonists and Allosteric Enhancers of Human TRH Receptor: Primary Screen for Agonists | activation, % at 2 µM | 360,000 compounds, 0.18% hits | TRHR cells, calcium flux fluo-8, FDSS agonist mode | Thyrotropin-releasing hormone receptor (Homo sapiens), P34981
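Agonist-mode FDSS calcium read (Ex 480/Em 530, 1 s cycles) in 1536-well TRHR cells with fluo-8 dye, after 10-cycle baseline and 23 nL compound addition; TRH at EC20 (10 nM final) added afterwards for the enhancer phase.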
TRHR PAM = qHTS for Small Molecule Agonists and Allosteric Enhancers of Human TRH Receptor: Primary Screen for Enhancers; 360,000 compounds, 0.66% hits; Thyrotropin-releasing hormone receptor (Homo sapiens), P34981; AID 493056, 2011; enhancement, % at 2 µM; TRHR cells, fluo-8 calcium fluorescence, EC20 TRH enhancement; in the data active = enhancement above about 30%
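Enhancer read-out: after compound pinning and an initial kinetic agonist-mode read, an EC20 of TRH (10 nM final) was injected and fluo-8 calcium signal (Ex 480/Em 530) followed at 1 s/cycle for 100 cycles in TRHR-expressing cells.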
Hits are given with their value; ! = not confirmed by another sample. Rows were chosen to be rich in hits. Some 4.6% of all compounds tested hit in one or more screens of this group. Cut-off read from the data, not from the text of the source, unless noted: active = activation above about 30%; inactive = the rest.

COC(=O)c1cn(NC(=O)/C=C/c2cccc(OC)c2OC)c(=O)c2ccccc12 was read as D1 antagonist inactive, D1 PAM inactive, D1 ag inactive, TRHR ag inactive and TRHR PAM inactive.
Screening CCOC(=O)c1c(NC(C)=O)c2c3c(sc2n1Cc1nc(-c2ccccc2Cl)oc1C)CCCC3 returned D1 antagonist inactive, D1 PAM inactive, D1 ag inactive, TRHR ag inactive and TRHR PAM inactive.
For Cc1ccc(OCc2cc(C(=O)N3CCC(Oc4cccnc4)CC3)no2)cc1C the results were D1 antagonist inactive, D1 PAM inactive, D1 ag inactive, TRHR ag inactive and TRHR PAM inactive.
Screening COc1ccc(C)c2sc(N(Cc3cccnc3)C(=O)C3CCCCC3)nc12 returned D1 PAM inactive, D1 ag inactive, TRHR ag inactive and TRHR PAM inactive.
NC(=O)NC(=O)C(c1ccccc1)N1CCN(S(=O)(=O)Cc2ccccc2)CC1 (stereo unspecified) was read as D1 antagonist -31, D1 ag inactive, TRHR ag inactive and TRHR PAM inactive.
Screening O=C(N1CCCC1)C12CC3CC(CC(Cl)(C3)C1)C2 returned D1 antagonist inactive, D1 PAM inactive, D1 ag inactive, TRHR ag inactive and TRHR PAM inactive.
Screening CCc1nnc(NC(=O)C2Cc3ccccc3CN2S(=O)(=O)c2cccs2)s1 (stereo unspecified) returned D1 antagonist inactive, D1 PAM inactive, D1 ag inactive, TRHR ag inactive and TRHR PAM 31.5.
`Cc1cccc(C[C@H](C(=O)O)N2C(=O)c3ccc(C(=O)O)cc3C2=O)c1` gave D1 antagonist -32, D1 PAM inactive, D1 ag inactive, TRHR ag inactive and TRHR PAM inactive.
Screening CCOC(=O)N1CCC(Nc2c(NCCCN(CC)CC)c(=O)c2=O)CC1 returned D1 antagonist inactive, D1 ag inactive, TRHR ag inactive and TRHR PAM inactive.
CC1CCN(S(=O)(=O)c2cc(C(=O)Nc3ccc(Br)cc3F)n(C)c2)CC1 was read as D1 antagonist -35.2, D1 PAM inactive, D1 ag inactive, TRHR ag inactive and TRHR PAM inactive.
`CSCCC(NC(=O)c1ccco1)C(=O)NCc1ccc2c(c1)OCO2` (stereo unspecified) gave D1 antagonist inactive, D1 PAM inactive, D1 ag inactive, TRHR ag inactive and TRHR PAM inactive.
`COc1ccccc1N1CCN(S(=O)(=O)c2cn(C)c(=O)n(C)c2=O)CC1` gave D1 antagonist -36, D1 PAM inactive, D1 ag inactive, TRHR ag inactive and TRHR PAM inactive.
`C/C(=N/OCC(=O)Nc1ccccc1)c1cccs1` gave D1 antagonist inactive, D1 PAM inactive, D1 ag 31, TRHR ag inactive and TRHR PAM inactive.
Screening COc1ccc(-c2noc(-c3nnn(-c4ccc(C)cc4C)c3C)n2)cc1 returned D1 antagonist inactive, D1 PAM inactive, D1 ag inactive, TRHR ag inactive and TRHR PAM inactive.
Screening COc1ccc(CCNC(=O)C2=C(C)C(=O)OC23CCCCC3)c(OC)c1OC returned D1 antagonist inactive, D1 PAM inactive, D1 ag inactive, TRHR ag inactive and TRHR PAM 31.
Screening Cc1cccc(S(=O)(=O)C(C#N)c2nc3ccccc3nc2N2CCCC2)c1 (stereo unspecified) returned D1 antagonist inactive, D1 PAM inactive, D1 ag 34, TRHR ag inactive and TRHR PAM inactive.
Screening NS(=O)(=O)c1cccc(NC(=O)COc2ccc([N+](=O)[O-])cc2)c1 returned D1 antagonist inactive, D1 PAM inactive, D1 ag inactive, TRHR ag inactive and TRHR PAM 33.
Screening Cc1ccccc1C(=O)Nc1ccnn1C1CCN(C(C)Cc2ccccc2F)CC1 (stereo unspecified) returned D1 antagonist inactive, D1 PAM inactive, D1 ag inactive, TRHR ag inactive and TRHR PAM inactive.
Screening COc1cc(C(=O)N(Cc2cccnc2)c2nc3cc(C)c(C)cc3s2)cc(OC)c1OC returned D1 PAM inactive, D1 ag inactive, TRHR ag inactive and TRHR PAM inactive.
CCOc1ccc(CN2CCN(Cc3[nH]c4ccccc4c3C)CC2CCO)cc1 (stereo unspecified) was read as D1 antagonist inactive, D1 PAM inactive, D1 ag 48, TRHR ag inactive and TRHR PAM inactive.
For CCCCCC(=O)N/N=C/c1cc(Br)c(O)c(OC)c1 the results were D1 antagonist -38.5, D1 PAM inactive, D1 ag inactive, TRHR ag inactive and TRHR PAM inactive.
For CCOC(=O)/C(C#N)=C/c1c(N2CCN(C)CC2)nc2c(C)cccn2c1=O the results were D1 antagonist inactive, D1 PAM inactive, D1 ag inactive, TRHR ag inactive and TRHR PAM inactive.
Screening COc1ccccc1NC(=S)NC1CCC(CC2CCC(NC(=S)Nc3ccccc3OC)CC2)CC1 (stereo unspecified) returned D1 antagonist inactive, D1 PAM inactive, D1 ag inactive, TRHR ag inactive and TRHR PAM inactive.
COc1cccc(/C=N/n2c(SC)nnc2-c2ccccc2)c1O was read as D1 antagonist inactive, D1 PAM inactive, D1 ag 30, TRHR ag inactive and TRHR PAM inactive.
Screening COc1ccccc1-c1nc(-c2ccc(Br)o2)no1 returned D1 antagonist -35!, D1 PAM inactive, D1 ag inactive, TRHR ag inactive and TRHR PAM inactive.
For COc1ccc(C(=O)NC(=S)Nc2ccccc2N2CCOCC2)cc1[N+](=O)[O-] the results were D1 antagonist inactive, D1 PAM inactive, D1 ag inactive, TRHR ag inactive and TRHR PAM inactive.
`CCc1ccccc1NC(=O)CN1CCCN(Cc2cc(C)ccc2C)S1(=O)=O` gave D1 antagonist inactive, D1 PAM inactive, D1 ag 33, TRHR ag inactive and TRHR PAM inactive.
Screening Cc1c(NC(=O)c2cc(-n3cnnc3)ccc2Cl)cccc1-c1nc2ccccc2o1 returned D1 antagonist -44, D1 PAM inactive, D1 ag inactive, TRHR ag inactive and TRHR PAM inactive.
For CCOc1ccc(NS(=O)(=O)c2ccc(C(=O)N3CCN(c4ncccn4)CC3)cc2)cc1 the results were D1 antagonist inactive, D1 PAM inactive, D1 ag inactive, TRHR ag inactive and TRHR PAM inactive.
Screening Cc1nn(-c2ccccc2)c(C)c1/C=C/C(=O)OCC(=O)Nc1ccc(S(N)(=O)=O)cc1 returned D1 antagonist -32, D1 ag inactive, TRHR ag inactive and TRHR PAM inactive.
For CCC1=Nc2cc(C(=O)N3CCC(C)CC3)ccc2Sc2ccc(C)cc21 the results were D1 antagonist inactive, D1 PAM inactive, D1 ag inactive, TRHR ag inactive and TRHR PAM inactive.
CCCCc1nc2ccccc2n1CC(=O)N(COCC)c1c(C)cccc1CC was read as D1 antagonist inactive, D1 PAM inactive, D1 ag inactive, TRHR ag inactive and TRHR PAM inactive.

Compound activity (PubChem BioAssay)
